Source: the antibiotic and cytotoxicity screens of Wong et al. (2023)
Among all 39,000 compounds or so, about 3,300 (8.5%) were called active. The sample holds actives, similar compounds and a random draw of the others, so the mix is not that of the screen.

test system: HepG2; assay: cytotoxicity call (relative viability < 0.9); conditions: 10 µM

Row | Structure (SMILES) | cytotoxicity call
1 | C[C@@H]1CN([C@H](C)CO)C(=O)c2cc(NC(=O)Cc3cn(C)c4ccccc34)ccc2O[C@@H]1CN(C)S(C)(=O)=O | inactive
2 | C[C@H]1CN([C@@H](C)CO)S(=O)(=O)c2ccc(C#Cc3ccncc3)cc2O[C@H]1CN(C)C(=O)Nc1ccc2c(c1)OCO2 | active
3 | C[C@H](CO)N1C[C@H](C)[C@H](CN(C)C(=O)Nc2ccccc2)OCCCC[C@H](C)Oc2ccc(NC(=O)NC3CCCCC3)cc2C1=O | inactive
4 | CC(C)C(=O)NS(=O)(=O)c1ccc(N)cc1 | inactive
5 | Cc1nc(-c2ccncc2)sc1CN | inactive
6 | C[C@@H]1CN([C@@H](C)CO)C(=O)c2cc(NC(=O)c3ccccc3)ccc2O[C@@H](C)CCCCO[C@H]1CN(C)Cc1ccccc1 | inactive
7 | [N-]=[N+]=Nc1ccccc1[C@@H]1OC(c2ccc(OCCCO)cc2)=N[C@]1(CCS(=O)(=O)c1ccccc1)C(=O)NC[C@@H](O)CO | inactive
8 | C[C@H]1CCCCO[C@@H](CN(C)CC2CCCCC2)[C@@H](C)CN([C@@H](C)CO)C(=O)c2cc(NS(=O)(=O)c3ccc(Cl)cc3)ccc2O1 | inactive
9 | C[C@H](CO)N1C[C@H](C)[C@H](CN(C)C(=O)Nc2ccc(C(F)(F)F)cc2)Oc2c(NC(=O)c3nc4ccccc4s3)cccc2C1=O | inactive
10 | C[C@@H]1CN([C@H](C)CO)C(=O)c2cc(NS(=O)(=O)c3ccc(Cl)cc3)ccc2O[C@@H](C)CCCCO[C@@H]1CN(C)Cc1ccc2c(c1)OCO2 | inactive
11 | C[C@@H]1CCCCO[C@@H](CN(C)Cc2ccc(Cl)c(Cl)c2)[C@H](C)CN([C@@H](C)CO)C(=O)c2cc(NS(=O)(=O)c3ccc(Cl)cc3)ccc2O1 | active
12 | COc1ccc(S(=O)(=O)Nc2ccc3c(c2)C(=O)N([C@@H](C)CO)C[C@@H](C)[C@@H](CN(C)S(=O)(=O)c2ccc(Cl)cc2)OCCCC[C@@H](C)O3)cc1 | inactive
13 | C[C@H](CO)N1C[C@H](C)[C@H](CN(C)C(=O)Nc2ccc3c(c2)OCO3)Oc2ccc(N(C)C)cc2CC1=O | inactive
14 | C[C@H](CO)N1C[C@H](C)[C@@H](CN(C)S(=O)(=O)c2ccc(Cl)cc2)OCCCC[C@H](C)Oc2ccc(NC(=O)Nc3ccc(C(F)(F)F)cc3)cc2C1=O | inactive
15 | C[C@H]1CC=CC[C@H](c2cccc(Cl)c2)NC(=O)[C@H](Cc2ccccc2)N(C)C(=O)c2ccccc2O1 | inactive
16 | C[C@@H]1CN([C@H](C)CO)C(=O)c2c(c3ccccc3n2C)-c2ccccc2CO[C@H]1CN(C)C(=O)Nc1ccc(-c2ccccc2)cc1 | active
17 | COc1ccc(S(=O)(=O)Nc2ccc3c(c2)C(=O)N([C@H](C)CO)C[C@H](C)[C@H](CN(C)Cc2ccc(Cl)c(Cl)c2)O3)cc1 | inactive
18 | NC(Cc1cc(I)c(Oc2cc(I)c(O)c(I)c2)c(I)c1)C(=O)[O-].[Na+] (configuration not stated) | inactive
19 | CC(C)NC(=O)N(C)C[C@H]1OCCCC[C@H](C)Oc2ccc(NC(=O)Nc3ccccc3)cc2C(=O)N([C@H](C)CO)C[C@@H]1C | inactive
20 | COc1cccc(C#Cc2ccc([C@@H]3[C@H](CO)N4C(=O)CN(S(=O)(=O)c5ccccc5C)C[C@@H]34)cc2)c1 | inactive
21 | C[C@@H]1CCCCO[C@H](CN(C)C(=O)c2ccccc2)[C@@H](C)CN([C@@H](C)CO)C(=O)c2cc(NC(=O)Cc3ccccc3)ccc2O1 | inactive
22 | C[C@H](CO)N1C[C@H](C)[C@@H](CN(C)C(=O)NC2CCCCC2)OCCCC[C@H](C)Oc2ccc(NC(=O)Nc3ccccc3)cc2C1=O | inactive

Row | Structure (SMILES) | cytotoxicity call
23 | C[C@H](CO)N1C[C@H](C)[C@H](CN(C)S(=O)(=O)c2ccc3c(c2)OCCCO3)OCc2cnnn2CCCC1=O | inactive
24 | C[C@@H]1CCCCO[C@H](CN(C)Cc2ccc(C(=O)O)cc2)[C@H](C)CN([C@H](C)CO)C(=O)c2cc(NS(=O)(=O)c3ccc(F)cc3)ccc2O1 | inactive
25 | CNC(=O)[C@H]1O[C@H](n2cnc3c(NCc4cccc(I)c4)nc(Cl)nc32)[C@@H](O)[C@@H]1O | inactive
26 | Cc1noc(C)c1S(=O)(=O)Nc1ccc2c(c1)C(=O)N([C@@H](C)CO)C[C@@H](C)[C@H](CN(C)C(=O)Nc1ccc(C(F)(F)F)cc1)OCCCC[C@@H](C)O2 | inactive
27 | C[C@@H]1CCCCO[C@@H](CN(C)C(=O)Nc2ccc(C(F)(F)F)cc2)[C@@H](C)CN([C@H](C)CO)C(=O)c2cc(NC(=O)c3ccncc3)ccc2O1 | inactive
28 | O=C1CC[C@H](C(=O)N2CCCCC2)N1 | inactive
29 | C[C@@H]1CN([C@@H](C)CO)C(=O)c2cccc(NS(=O)(=O)c3ccc(Cl)cc3)c2O[C@@H]1CN(C)Cc1ccc(C(=O)Nc2ccccc2N)cc1 | active
30 | COc1ccc2c3c(n(c2c1)C)[C@@H](CO)N(C[C@]13CCN(CC1)Cc1cccc(c1)F)C(=O)Nc1ccc(cc1)F | inactive
31 | C[C@@H]1CN([C@@H](C)CO)C(=O)c2cccc(NC(=O)Nc3ccc(C(F)(F)F)cc3)c2O[C@@H]1CN(C)Cc1ccc2c(c1)OCO2 | active
32 | C[C@@H]1CCCCO[C@@H](CN(C)S(=O)(=O)c2ccccc2)[C@H](C)CN([C@@H](C)CO)C(=O)c2cc(NS(=O)(=O)c3ccc(Cl)cc3)ccc2O1 | inactive
33 | C[C@@H]1CCCCO[C@H](CN(C)C(=O)Nc2ccc(C(F)(F)F)cc2)[C@H](C)CN([C@H](C)CO)C(=O)c2cc(NC(=O)Nc3ccc(C(F)(F)F)cc3)ccc2O1 | inactive
34 | C[C@@H]1CCCCO[C@H](CN(C)Cc2ccncc2)[C@H](C)CN([C@H](C)CO)C(=O)c2cc(NC(=O)c3ccccc3)ccc2O1 | inactive
35 | Cc1cc(C)c2c(c1)NC(=O)C[C@H]2c1cccc(Cl)c1Cl | active
36 | C[C@@H]1CCCCO[C@H](CN(C)CC2CCCCC2)[C@H](C)CN([C@H](C)CO)C(=O)c2cc(NC(=O)c3ccncc3)ccc2O1 | inactive
37 | O=C(C[C@H]1C=C[C@@H](NC(=O)c2cccnc2)[C@@H](CO)O1)NCCN1CCCCC1 | inactive
38 | Cc1ccccc1S(=O)(=O)N(C)C[C@@H]1Oc2ccc(NC(=O)Nc3ccc(Cl)c(Cl)c3)cc2CC(=O)N([C@@H](C)CO)C[C@@H]1C | active
39 | C[C@H](CO)N1C[C@H](C)[C@H](CN(C)C(=O)Nc2ccc(C(F)(F)F)cc2)Oc2c(NC(=O)Nc3ccc(C(F)(F)F)cc3)cccc2C1=O | active
40 | C[C@@H]1CN([C@@H](C)CO)C(=O)c2cc(NS(=O)(=O)c3ccc(Cl)cc3)ccc2O[C@@H](C)CCCCO[C@@H]1CN(C)C(=O)Nc1ccc(C(F)(F)F)cc1 | inactive
41 | C[C@H]1CN([C@@H](C)CO)C(=O)Cc2cc(NC(=O)CCCCCC(=O)Nc3ccccc3N)ccc2O[C@H]1CN(C)Cc1ccc(Oc2ccccc2)cc1 | inactive
42 | CNCc1ccncc1 | inactive
43 | O=C1CCCNc2ccc(Cl)cc21 | inactive
44 | Cc1cc(C(=O)NCc2cc3n(n2)CCN(S(C)(=O)=O)C3)nc(C)n1 | inactive

Row | Structure (SMILES) | cytotoxicity call
45 | Cc1ccc(S(=O)(=O)Nc2ccc3c(c2)C(=O)N([C@@H](C)CO)C[C@H](C)[C@H](CN(C)CC2CCCCC2)OCCCC[C@@H](C)O3)cc1 | inactive
46 | COc1ccc(S(=O)(=O)N[C@H]2C=C[C@@H](CC(=O)NCCc3ccncc3)O[C@@H]2CO)cc1 | inactive
47 | C[C@@H]1CCCCO[C@@H](CN(C)C(=O)NC2CCCCC2)[C@H](C)CN([C@H](C)CO)C(=O)c2cc(NS(=O)(=O)c3ccccc3)ccc2O1 | inactive
48 | C[C@@H]1CN([C@@H](C)CO)C(=O)Cc2cc(NC(=O)Nc3cccc4ccccc34)ccc2O[C@@H]1CN(C)Cc1ccc(Oc2ccccc2)cc1 | inactive
49 | C[C@@H]1CN([C@@H](C)CO)C(=O)c2cc(NS(=O)(=O)c3ccc(F)cc3)ccc2O[C@@H](C)CCCCO[C@H]1CN(C)CC1CCCCC1 | inactive
50 | C[C@@H]1CN([C@@H](C)CO)C(=O)Cc2cc(NS(=O)(=O)c3ccccc3)ccc2O[C@H]1CN(C)Cc1ccc(Oc2ccccc2)cc1 | inactive
51 | C[C@@H]1CN([C@@H](C)CO)C(=O)c2cc(NC(=O)Cc3ccccc3)ccc2O[C@@H]1CN(C)Cc1ccc(Oc2ccccc2)cc1 | active
52 | CC(=O)N[C@H]1[C@H]([C@H](O)[C@H](O)CO)OC(C(=O)O)=C[C@@H]1NC(=N)N | inactive
53 | C[C@@H]1CCCCO[C@@H](CN(C)C(=O)Nc2ccc3c(c2)OCO3)[C@H](C)CN([C@H](C)CO)C(=O)c2cc(NC(=O)c3ccncc3)ccc2O1 | inactive
54 | C[C@@H]1CN([C@@H](C)CO)C(=O)Cc2cc(NC(=O)NC3CCCCC3)ccc2O[C@H]1CN(C)Cc1ccc(Cl)c(Cl)c1 | inactive
55 | CCCN1C[C@@H](C)[C@@H](OC)CN(C)C(=O)c2cc(NS(=O)(=O)c3cn(C)cn3)ccc2OC[C@H]1C | inactive
56 | Cc1cnc(Nc2ccc(F)cc2Cl)nc1-c1c[nH]c(C(=O)N[C@H](CO)c2cccc(Cl)c2)c1 | active
57 | C[C@H](CO)N1C[C@H](C)[C@@H](CN(C)C(=O)NC2CCCCC2)OCCCC[C@H](C)Oc2ccc(NC(=O)NC3CCCCC3)cc2C1=O | inactive
58 | C[C@@H]1CN([C@H](C)CO)C(=O)c2cc(NC(=O)Nc3ccc(C(F)(F)F)cc3)ccc2O[C@@H]1CN(C)Cc1ccc(Cl)c(Cl)c1 | active
59 | O=C(C[C@H]1C[C@H]2c3cc(NC(=O)c4ccc5c(c4)OCO5)ccc3O[C@H]2[C@@H](CO)O1)NCc1cccnc1 | inactive
60 | C=CC(=O)Nc1ccccc1[C@@H](CCc1ccc(OC)c(OC)c1)OC(=O)[C@@H]1CCCCN1C(=O)C(=O)C(C)(C)CC | inactive
61 | C[C@@H]1CCCCO[C@@H](CN(C)CC2CC2)[C@H](C)CN([C@H](C)CO)C(=O)c2cc(NC(=O)Nc3ccccc3)ccc2O1 | inactive
62 | Cc1ccc(S(=O)(=O)Nc2ccc3c(c2)C(=O)N([C@H](C)CO)C[C@@H](C)[C@H](CN(C)Cc2ccc(Cl)c(Cl)c2)O3)cc1 | inactive
63 | C[C@@H]1CCCCO[C@@H](CN(C)Cc2ccc(Cl)c(Cl)c2)[C@H](C)CN([C@@H](C)CO)C(=O)c2cc(NC(=O)NC3CCCCC3)ccc2O1 | inactive
64 | COc1ccc(NC(=O)N(C)C[C@@H]2OCCCC[C@@H](C)Oc3ccc(NS(=O)(=O)c4ccc(C)cc4)cc3C(=O)N([C@H](C)CO)C[C@@H]2C)cc1 | inactive
65 | COc1ccc(S(=O)(=O)Nc2ccc3c(c2)C(=O)N([C@@H](C)CO)C[C@@H](C)[C@@H](CN(C)Cc2ccc(Cl)c(Cl)c2)O3)cc1 | active
66 | C[C@H](CO)N1C[C@H](C)[C@@H](CN(C)C(=O)Nc2ccc(C(F)(F)F)cc2)Oc2ccc(NC(=O)CCCCCC(=O)Nc3ccccc3N)cc2C1=O | inactive
